Assay results as given in PubChem BioAssay (NCI).
The panel holds about 79,000 compounds, 15% with a hit somewhere; the sample as a whole holds those more often. No stated cut-off is given here; in the data, active means growth inhibition above about 70%; inactive means the rest.

What was measured:
[1] = NCI Yeast Anticancer Drug Screen. Data for the rad50 strain (AID 155);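 further: 0% = growth of vehicle-only cultures of the same strain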; details: S. cerevisiae rad50 strain growth inhibition; at 50.0 µM; stronger effect = higher value
Summary of the method: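 Inhibition values express reduced yeast growth in compound-treated cultures relative to vehicle-treated controls.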

[2] = NCI Yeast Anticancer Drug Screen. Data for the mec2-1 strain (AID 157); details: S. cerevisiae mec2-1 strain, at 50.0 µM, stronger effect = higher value
Summary of the method: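 Using mec2-1 yeast: add compound, measure growth, express inhibition versus vehicle-treated cultures.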

[3] = NCI Yeast Anticancer Drug Screen. Data for the sgs1 mgt1 strain (AID 161);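 further: 0% = growth of cultures given vehicle only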; details: S. cerevisiae sgs1 mgt1 strain, at 50.0 µM, stronger effect = higher value
Summary of the method: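 This yeast growth screen uses a strain with defined DNA-repair lesions; compound-treated growth is compared with vehicle-treated growth.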

[4] = NCI Yeast Anticancer Drug Screen. Data for the cln2 rad14 strain (AID 165);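 further: 0% = growth equal to vehicle treated cultures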; details: S. cerevisiae cln2 rad14 strain, at 50.0 µM, stronger effect = higher value
Summary of the method: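 Yeast strain cln2 rad14, bearing defects in cell cycle control and DNA repair, serves as the test system; values reflect growth inhibition compared with vehicle.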

[5] = NCI Yeast Anticancer Drug Screen. Data for the bub3 strain (AID 167); details: S. cerevisiae bub3 mutant strain, at 50.0 µM, stronger effect = higher value
Summary of the method: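 Steps: expose the mutant yeast strain to compound; grow alongside vehicle-treated cultures; measure growth; express inhibition against the vehicle cultures.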

[6] = NCI Yeast Anticancer Drug Screen. Data for the mlh1 rad18 strain (AID 175); details: S. cerevisiae mlh1 rad18 strain growth inhibition; at 50.0 µM; stronger effect = higher value
Summary of the method: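 Steps: expose repair-defective yeast to compound; measure growth; express inhibition against vehicle-treated controls.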

Measured: growth inhibition

CCOC(=O)/C=C(\N)c1ccccc1
inactive: [1] -7.8% | [2] -13.2% | [3] -15.6% | [4] -43.8% | [5] -30.4% | [6] -6.8%

O=C(c1ccc(Cl)cc1)c1ccc2ccccc2c1
inactive: [1] -5.3% | [2] -8.6% | [3] 5.35% | [4] -3.4% | [5] 7.8% | [6] 4.1%

CN1N=Nc2ccccc2C1(O)c1ccccc1 (stereo not given)
inactive: [1] 8.7% | [2] -3.05% | [3] 0.25% | [4] -18.6% | [5] -11.9% | [6] 6.9%

CN(CCN(C)C(=O)CCn1cc(F)c(=O)[nH]c1=O)C(=O)CCn1cc(F)c(=O)[nH]c1=O
inactive: [1] 26.1% | [2] 18.2% | [3] 50.4% | [4] 18.1% | [5] 3.05% | [6] 29.9%

C[Si](C)(/C(=C/COCc1ccccc1)CCOC1CCCCO1)c1ccccc1 (stereo not given)
inactive: [1] -5.4% | [2] -6.95% | [3] -17.1% | [4] -10.9% | [5] 0.6% | [6] -27.4%

Clc1ccc(CNc2nc3ccccc3nc2-c2cccs2)c(Cl)c1
inactive: [1] -0.3% | [2] 16.8% | [3] 11.3% | [4] 5.25% | [5] 12.3% | [6] 18.7%

CCOC(=O)CC[C@H](NC(=O)c1nc[nH]c1[N+](=O)[O-])C(=O)OCC
inactive: [1] -17.8% | [2] -36% | [3] -44.4% | [4] 8.9% | [5] -7.35% | [6] -34.4%

O=C(NCCCCNCCCNC(=O)OCc1ccccc1)OCc1ccccc1
inactive: [1] 14.7% | [2] -4.2% | [3] -2.65% | [4] -8.55% | [5] -20.4% | [6] -59.8%

COC(=O)CCC(=O)NC1=C(NCc2ccccc2)C(=O)c2ccccc2C1=O
inactive: [1] 26.8% | [2] 12.8% | [3] 31.1% | [4] 36% | [5] 38.9% | [6] 13.6%

COc1c(Cl)cc(Cl)cc1C(c1cc(Cl)cc(Cl)c1OC)C(Cl)(Cl)Cl
inactive: [1] -3.25% | [2] -6.1% | [3] 4.6% | [4] -5% | [5] -3.6% | [6] 7.1%

COc1ccc(C(NCCn2cnc3c2c(=O)n(C)c(=O)n3C)c2ccccc2)cc1 (stereo not given)
inactive: [1] 19.4% | [2] 4.05% | [3] 11.2% | [4] -33.6% | [5] -4.5% | [6] 18.8%

N=C1/C(=C/c2ccco2)C(=O)N=C2SC=NN12
inactive: [1] 7.75% | [2] 19.1% | [3] 13.2% | [4] -9.6% | [5] -5.6% | [6] 20.9%

C=CCC12CCC(=O)[C@@]1(C)CC=C(O)C2=O (stereo not given in full)
inactive: [1] 8.6% | [2] -2.8% | [3] 17.2% | [4] -18.2% | [5] 0.6% | [6] 0.9%

Brc1cc2ccccc2nc1-c1ccccc1
inactive: [1] -2.3% | [2] -7.95% | [3] 1% | [4] -23.4% | [5] 5.05% | [6] 10.1%

C=CCOC(=O)CC=C
inactive: [1] -8.7% | [2] -3.1% | [3] 4.75% | [4] 6.7% | [5] -11.4% | [6] 5.3%

C[C@]12CCC(=O)C(O)=C1CCC2=O
inactive: [1] 2.6% | [2] -7.35% | [3] -5.3% | [4] -14.9% | [5] 3.8% | [6] 4.5%

O=C(Nc1ccc(Cl)cc1)NS(=O)(=O)c1coc2cc(F)ccc2c1=O
inactive: [1] 7% | [2] -11.2% | [3] -23.6% | [4] 31.6% | [5] 16.4% | [6] 11.4%

NC1C([O-])OC(CO)C(O)C1O.O=C1OC(C(O)CO)C([O-])=C1[OH2+].[Cu+2] (stereo not given)
inactive: [1] -0.4% | [2] -0.15% | [3] -19.6% | [4] -8.25% | [5] -1.55% | [6] -12.8%

COCCCNC(=O)C1C(=O)C(=O)N(CCCOC)C1=O (stereo not given)
inactive: [1] -2.35% | [2] -3.45% | [3] -15.8% | [4] 13.2% | [5] -5% | [6] -10.6%

CCS1=C2C(=O)CC(C)(C)CC2=Nc2ccccc21 (stereo not given)
inactive: [1] 7.2% | [2] -0.15% | [3] 18.9% | [4] -8.05% | [5] 17.9% | [6] -31.1%
